Experimental data as given in the supplement of paper PMC12645437, “Orthogonal IMiD-Degron Pairs Induce Selective Protein Degradation in Cells” (ACS Chemical Biology, 2025).
In all, about 8,300 sequences were measured (“log2 fold change of degron read counts, EGFP-low vs EGFP+ sorted cells (limma voom), compound-induced degradation”: median about -1.1, highest 2% from about 3.2 on). For the sample, the highest values were picked, then their nearest neighbours and some sequences at random.

T1: CRBN, Q96SW2
T1 chain: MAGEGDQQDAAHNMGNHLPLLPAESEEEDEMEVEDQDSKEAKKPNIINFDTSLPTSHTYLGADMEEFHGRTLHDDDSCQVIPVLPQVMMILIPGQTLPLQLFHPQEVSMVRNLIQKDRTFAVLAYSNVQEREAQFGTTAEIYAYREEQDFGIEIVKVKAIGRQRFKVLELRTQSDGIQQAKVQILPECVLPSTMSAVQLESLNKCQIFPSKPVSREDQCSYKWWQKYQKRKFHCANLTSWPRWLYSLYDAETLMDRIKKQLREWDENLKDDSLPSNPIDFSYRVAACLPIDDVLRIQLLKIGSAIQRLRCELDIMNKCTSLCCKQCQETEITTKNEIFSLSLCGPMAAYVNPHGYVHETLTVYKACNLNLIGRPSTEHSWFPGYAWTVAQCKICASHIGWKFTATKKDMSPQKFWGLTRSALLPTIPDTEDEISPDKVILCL


Biological target: T1, CRBN, Q96SW2
Assay: log2 fold change of degron read counts, EGFP-low vs EGFP+ sorted cells (limma voom), compound-induced degradation; higher = more compound-induced degradation of the degron-EGFP fusion; degrons are variants of IKZF1/3 zinc finger 2; compound dose not given here
Settings: Jurkat, 18 h
[1] = compound: compound 19 (5-tert-butyl-thalidomide)
[2] = compound: compound 22 (5-morpholino-thalidomide)
[3] = compound: compound 33 (diphenyl IMiD analogue)
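Further: pooled lentiviral library of zinc finger degron-EGFP fusions in mCherry-positive Jurkat cells, FACS-sorted after compound exposure, with degron abundance counted by next-generation sequencing.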

| Sequence | log2 fold change of degron read counts [1] | log2 fold change of degron read counts [2] | log2 fold change of degron read counts [3] | log2 fold change of degron read counts (compound: thalidomide) |
| --- | --- | --- | --- | --- |
| FMCEQCGAPFTQKGNLLRHIKL [46F_47M_49E_50Q_52G_53A_54P_55F_67L_, Q9UKT9] | -0.389 | -0.627 | 1.41 | -0.399 |
| FTCEICGHIFTQKGNLLRHIKL [46F_47T_49E_50I_52G_53H_54I_55F_67L_, Q9UKT9] | -2.87 | -3.7 | -2.68 | -2.59 |
| FGCDICGANFTQKGNLLRHIKL [46F_47G_49D_50I_52G_53A_54N_55F_67L_, Q9UKT9] | -0.278 | -0.474 | 0.0264 | -0.564 |
| FYCNQCGRHFTQKGNLLRHIKL [46F_47Y_49N_50Q_52G_53R_54H_55F_67L_, Q9UKT9] | -2.11 | -2.71 | -2.01 | -2.05 |
| FRCNQCGHLFTQKGNLLRHIKL [46F_47R_49N_50Q_52G_53H_54L_55F_67L_, Q9UKT9] | -2.18 | -2.82 | -2.46 | -2.45 |
| LFCNQCGFACTQKGNLLRHIKL [46L_47F_49N_50Q_52G_53F_54A_55C_67L_, Q9UKT9] | -0.744 | -1.36 | -1.06 | -1.14 |
| LACNQCGFECTQKGNLLRHIKL [46L_47A_49N_50Q_52G_53F_54E_55C_67L_, Q9UKT9] | -2.6 | -2.34 | -2.97 | -2.24 |
| FYCNQCGRLFTQKGNLLRHIKL [46F_47Y_49N_50Q_52G_53R_54L_55F_67L_, Q9UKT9] | -1.45 | -2.33 | -2.01 | -1.7 |
| FKCDVCGAVFTQKGNLLRHIKL [46F_47K_49D_50V_52G_53A_54V_55F_67L_, Q9UKT9] | -3.26 | -3.42 | -3.55 | -2.43 |
| FVCDQCGAEFTQKGNLLRHIKL [46F_47V_49D_50Q_52G_53A_54E_55F_67L_, Q9UKT9] | -3.02 | -2.35 | -2.96 | -1.78 |
| FCCNQCGASFTQKGNLLRHIKL [46F_47C_49N_50Q_52G_53A_54S_55F_67L_, Q9UKT9] | -1.43 | -1.92 | -0.445 | -1.53 |
| LWCEICGFLCTQKGNLLRHIKL [46L_47W_49E_50I_52G_53F_54L_55C_67L_, Q9UKT9] | 1.13 | 1.39 | 1.44 | 0.295 |
| FKCNICGAHFTQKGNLLRHIKL [46F_47K_49N_50I_52G_53A_54H_55F_67L_, Q9UKT9] | -1.74 | -2.18 | -2.99 | -1.98 |
| FRCNVCGAIFTQKGNLLRHIKL [46F_47R_49N_50V_52G_53A_54I_55F_67L_, Q9UKT9] | -1.97 | -2.04 | -0.492 | -0.595 |
| FRCPVCGAIFTQKGNLLRHIKL [46F_47R_49P_50V_52G_53A_54I_55F_67L_, Q9UKT9] | -1.67 | -0.943 | 0.606 | 0.832 |
| FHCPVCGAIFTQKGNLLRHIKL [46F_47H_49P_50V_52G_53A_54I_55F_67L_, Q9UKT9] | 0.164 | 0.683 | 1.33 | -0.0983 |
| FQCNVCGAIFTQKGNLLRHIKL [46F_47Q_49N_50V_52G_53A_54I_55F_67L_, Q9UKT9] | -1.8 | 1.3 | 1.44 | 3.37 |
| FCCDICGAIFTQKGNLLRHIKL [46F_47C_49D_50I_52G_53A_54I_55F_67L_, Q9UKT9] | -0.218 | 0.0957 | 1.18 | 0.132 |
| FKCDICGAIFTQKGNLLRHIKL [46F_47K_49D_50I_52G_53A_54I_55F_67L_, Q9UKT9] | -2.93 | -3.42 | -2.93 | -2.01 |
| FQCDICGAIFTQKGNLLRHIKL [46F_47Q_49D_50I_52G_53A_54I_55F_67L_, Q9UKT9] | -1.32 | 2.34 | 1.7 | 3.47 |
| FFCPVCGAIFTQKGNLLRHIKL [46F_47F_49P_50V_52G_53A_54I_55F_67L_, Q9UKT9] | 1.97 | 2.07 | 0.852 | 0.24 |
| FYCNVCGAIFTQKGNLLRHIKL [46F_47Y_49N_50V_52G_53A_54I_55F_67L_, Q9UKT9] | -0.301 | 0.0156 | -0.132 | -1.44 |
| FGCPVCGAIFTQKGNLLRHIKL [46F_47G_49P_50V_52G_53A_54I_55F_67L_, Q9UKT9] | 3.73 | 2.12 | 2.5 | 0.899 |
| FVCPVCGAIFTQKGNLLRHIKL [46F_47V_49P_50V_52G_53A_54I_55F_67L_, Q9UKT9] | -1.21 | 0.225 | 1.42 | 1.3 |
| FQCPVCGAIFTQKGNLLRHIKL [46F_47Q_49P_50V_52G_53A_54I_55F_67L_, Q9UKT9] | -0.448 | 3.15 | 2.64 | 3.53 |
| FQCEQCGAWFTQKGNLLRHIKL [46F_47Q_49E_50Q_52G_53A_54W_55F_67L_, Q9UKT9] | -2.85 | -2.85 | -1.86 | -0.183 |
| FRCDICGAHFTQKGNLLRHIKL [46F_47R_49D_50I_52G_53A_54H_55F_67L_, Q9UKT9] | -1.41 | -1.53 | 0.162 | -1.18 |
| FACDVCGACFTQKGNLLRHIKL [46F_47A_49D_50V_52G_53A_54C_55F_67L_, Q9UKT9] | 1.83 | -0.406 | -0.331 | -2.56 |
